{
  "source": "PubChem BioAssay AID2629",
  "about": "(Broad Institute, 2010)",
  "note": "“And” between values parts separate entries of the source, which are not always exact repeats. Equal values may be shown once. In all, about 320,000 compounds went through this assay and about 1,900 (0.59%) were called active. Rule as the data show it: active = inhibition mostly above about 10% (no sharp cut-off); inactive = mostly below about 6.7%. This excerpt belongs to a sample that is enriched for actives. Some compounds were tested as several samples or in several runs, with calls that do not always agree.",
  "data": [
    {"biological_target": "Protein LANA1 (Human herpesvirus 8 type P (isolate GK18)) (UniProt Q9QR71)", "sequence (Q9QR71 whole entry, looked up)": "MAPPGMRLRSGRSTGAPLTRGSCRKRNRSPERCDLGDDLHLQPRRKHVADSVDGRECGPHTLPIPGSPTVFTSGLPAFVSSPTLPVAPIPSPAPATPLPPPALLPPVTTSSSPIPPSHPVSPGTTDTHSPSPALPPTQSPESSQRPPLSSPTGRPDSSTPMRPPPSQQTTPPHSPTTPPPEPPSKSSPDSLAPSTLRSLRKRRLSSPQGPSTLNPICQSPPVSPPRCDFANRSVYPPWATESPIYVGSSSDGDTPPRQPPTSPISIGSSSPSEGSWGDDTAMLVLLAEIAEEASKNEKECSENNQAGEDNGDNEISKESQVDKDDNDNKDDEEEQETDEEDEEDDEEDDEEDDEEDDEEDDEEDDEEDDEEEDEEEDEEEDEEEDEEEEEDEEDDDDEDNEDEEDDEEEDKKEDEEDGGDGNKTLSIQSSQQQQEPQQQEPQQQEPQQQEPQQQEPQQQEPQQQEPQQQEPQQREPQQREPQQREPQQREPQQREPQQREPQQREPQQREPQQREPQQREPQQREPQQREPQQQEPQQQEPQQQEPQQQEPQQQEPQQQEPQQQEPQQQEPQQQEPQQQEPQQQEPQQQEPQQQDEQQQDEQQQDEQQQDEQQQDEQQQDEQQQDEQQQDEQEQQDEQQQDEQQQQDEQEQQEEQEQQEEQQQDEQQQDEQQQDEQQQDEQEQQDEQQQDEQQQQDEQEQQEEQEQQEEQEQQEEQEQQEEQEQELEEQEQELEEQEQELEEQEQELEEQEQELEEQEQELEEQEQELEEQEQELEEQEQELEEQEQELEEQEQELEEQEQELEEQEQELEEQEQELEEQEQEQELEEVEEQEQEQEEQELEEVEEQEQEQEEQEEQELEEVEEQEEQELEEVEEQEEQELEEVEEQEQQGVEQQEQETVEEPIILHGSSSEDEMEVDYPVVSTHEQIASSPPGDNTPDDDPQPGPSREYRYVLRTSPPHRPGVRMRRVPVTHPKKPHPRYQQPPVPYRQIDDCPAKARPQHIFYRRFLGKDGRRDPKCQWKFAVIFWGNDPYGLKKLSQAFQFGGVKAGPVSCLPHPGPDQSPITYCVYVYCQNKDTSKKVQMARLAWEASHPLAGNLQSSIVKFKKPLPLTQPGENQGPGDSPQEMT", "assay": "blockers of LANA interaction with H2A/H2B – biochemical, FP readout, HTS, primary screen (AID 2629)", "conditions": "cell-free LANA-H2A/H2B peptide, fluorescence polarization, stronger effect = higher value, concentration not given here", "values": [
      {"smiles": "O=C1COc2ccc(C(=O)COC(=O)C3CC(O)CN3S(=O)(=O)c3ccc(Cl)cc3)cc2N1", "note": "(centres undefined)", "inhibition": "-4.73% (inactive)"},
      {"smiles": "NNC(=O)C1CC(O)CN1S(=O)(=O)c1ccc(Cl)cc1", "note": "(centres undefined)", "inhibition": "18% (active)"},
      {"smiles": "CC1Cc2cc(/C(O)=C3\\C(=O)C(=O)N(Cc4cccnc4)C3c3ccccc3F)ccc2O1", "note": "(centres undefined)", "inhibition": "12.2% (active)"},
      {"smiles": "Cc1ccc(S(=O)(=O)NC(C(=O)N2CCOCCOCCOCCOCC2)c2ccccc2)cc1", "note": "(centres undefined)", "inhibition": "-3.32% (inactive)"},
      {"smiles": "CN(CCOc1ccc(CC2SC(=O)NC2=O)cc1)c1ccccn1", "note": "(centres undefined)", "inhibition": "11.3% (active) and 1.08% (inactive)"},
      {"smiles": "CC1(C(=O)O)CCC(C(=O)Nc2ccc(Cl)c(Cl)c2)C1(C)C", "note": "(centres undefined)", "inhibition": "-7.06% (inactive)"},
      {"smiles": "COc1ccc2oc(=N)c(C(=O)Nc3ccc(Br)cc3)cc2c1", "inhibition": "1.77% (inactive)"},
      {"smiles": "COC(=O)c1ccc(SCc2ccccc2)nc1", "inhibition": "60.3% (active)"},
      {"smiles": "COc1ccc(/C=C(/NC(=O)c2ccco2)C(=O)Nc2ccc(C(C)=O)cc2)cc1", "inhibition": "3.73% (inactive)"},
      {"smiles": "O=C(NCc1ccco1)/C(=C\\c1cccc([N+](=O)[O-])c1)NC(=O)c1ccco1", "inhibition": "-1.25% (inactive)"},
      {"smiles": "CC1Cc2ccccc2N1C(=O)CSc1nnc(C2CC2)n1C", "note": "(centres undefined)", "inhibition": "5.57% (inactive)"},
      {"smiles": "COCCCNC(=S)N(CCN(C)C)Cc1cc2cc3c(cc2[nH]c1=O)OCCO3", "inhibition": "9.12% (active)"},
      {"smiles": "O=C(NCC12CC3CC(C1)CC(CNC(=O)N1CCCC1)(C3)C2)N1CCCC1", "inhibition": "-3.32% (inactive)"},
      {"smiles": "Cc1cc(=O)n2nc(N3CCCC(C(=O)N4CCN(C)CC4)C3)sc2n1", "note": "(centres undefined)", "inhibition": "0.763% (inactive)"},
      {"smiles": "Cc1ccc(C(=O)CCC(=O)N(C)CC(=O)Nc2c(Cl)cccc2Cl)cc1", "inhibition": "4.61% (inactive)"},
      {"smiles": "COc1cc(C(=O)OC(C)C(=O)NCC2CCCCC2)cc(NC(=O)c2ccco2)c1OC", "note": "(centres undefined)", "inhibition": "1.94% (inactive)"},
      {"smiles": "CSCCC(NS(=O)(=O)c1ccc(C)cc1)C(=O)NCCc1c[nH]c2ccccc12", "note": "(centres undefined)", "inhibition": "-5.03% (inactive)"},
      {"smiles": "COC(=O)Cc1csc(/N=C/c2c(O)n(-c3cccc(C(F)(F)F)c3)c(=O)c3ccccc23)n1", "inhibition": "-3.9% (inactive)"},
      {"smiles": "Cc1ccc(S(=O)(=O)N2CCC(Oc3ccc(-n4cnnn4)cc3)CC2)cc1", "inhibition": "-4.09% (inactive)"},
      {"smiles": "Cc1ccc(C)c(NC(=O)COC(=O)Cn2c(C)csc2=O)c1", "inhibition": "-0.0986% (inactive)"},
      {"smiles": "COc1ccc(C(=O)/C=C/c2cccnc2)c(OC)c1", "inhibition": "0.568% (inactive)"},
      {"smiles": "Oc1ccc(-c2[nH]ncc2-c2nc3ccccc3s2)c(O)c1", "inhibition": "3.42% (inactive)"},
      {"smiles": "Cc1ccc(N(C(=O)Cc2cccs2)C2C=CS(=O)(=O)C2)cc1Cl", "note": "(centres undefined)", "inhibition": "0.0691% (inactive)"},
      {"smiles": "O=C(Nc1cccc(-c2cscn2)c1)C1CCN(Cc2ccsc2)CC1", "inhibition": "4.95% (inactive)"},
      {"smiles": "CC(=O)COc1ccc2c(-c3ccccc3)cc(=O)oc2c1", "inhibition": "4.47% (inactive)"},
      {"smiles": "Cc1nn(C)cc1N1C(=O)c2cccc3c(N)ccc(c23)C1=O", "inhibition": "101% (active)"},
      {"smiles": "COC(=O)CNS(=O)(=O)c1ccc(Cc2ccc(S(=O)(=O)NCC(=O)OC)cc2)cc1", "inhibition": "5.82% (inactive)"},
      {"smiles": "COc1ccc(CCc2nnc(CCC(=O)NCc3cnn(-c4ccccc4C)c3)o2)cc1", "inhibition": "16.6% (inactive)"},
      {"smiles": "C[N+](C)(C)CCNC(=O)c1cc[n+](Cc2ccccc2)c(/C=N/O)c1", "inhibition": "-2.86% (inactive)"},
      {"smiles": "Cc1cc(C)n(CCNC(=O)CC2C(=O)NCCN2Cc2ccc(C)o2)n1", "note": "(centres undefined)", "inhibition": "4.74% (inactive)"},
      {"smiles": "Cc1ccc(NC(=O)CSCC(=O)Nc2sccc2C#N)cc1", "inhibition": "1.52% (inactive)"},
      {"smiles": "CC(=O)Nc1ccc(S(=O)(=O)Nc2ccc(N3CCCCC3)cc2)cc1", "inhibition": "0.693% (inactive)"},
      {"smiles": "C=CCC[C@@H](Cc1ccc(F)cc1)C(=O)OC[C@H](Cc1c[nH]c2ccccc12)NC(=O)[C@@H](CC=C)CC(=O)N(CCO)Cc1ccccc1", "inhibition": "3.67% (inactive)"},
      {"smiles": "CC(C)(C)OC(=O)C[C@@H]1C/C=C\\C[C@@H](CC(=O)N[C@H](CO)Cc2ccccc2)C(=O)NCCOC1=O", "inhibition": "-192% (inactive)"},
      {"smiles": "NC(=O)C[n+]1cccc(C(N)=O)c1", "inhibition": "-3.37% (inactive)"},
      {"smiles": "Cc1ccc(NC(=O)/C(=C\\c2ccccc2)NC(=O)c2ccco2)cc1", "inhibition": "15.5% (active)"},
      {"smiles": "COC(=O)c1cnc(Nc2cc(C)ccc2OC)c2ccccc12", "inhibition": "-2.27% (inactive)"},
      {"smiles": "COc1ccc(OCC(=O)Nc2cc(C)c(Cl)cc2OC)c([N+](=O)[O-])c1", "inhibition": "3% (inactive)"},
      {"smiles": "CCc1ccccc1NC(=O)CN(C)C(=O)c1cc(C2CC2)nn1-c1ccccc1", "inhibition": "-3.11% (inactive)"},
      {"smiles": "O=C(N1CCCC1)C12CC3CC(C1)CC(C(=O)N1CCCC1)(C3)C2", "inhibition": "15.6% (active)"},
      {"smiles": "COc1ccc(OC)c(NC(=O)N[C@H](Cc2ccccc2)C(=O)NN)c1", "inhibition": "1.67% (inactive)"},
      {"smiles": "Cc1cccc(NS(=O)(=O)c2ccc(C)c(C(=O)NCC(c3ccccc3)N(C)C)c2)c1", "note": "(centres undefined)", "inhibition": "70.5% (active)"},
      {"smiles": "O=C(O)Cc1ccc(NCc2ccccc2Cl)cc1", "inhibition": "4.61% (inactive)"},
      {"smiles": "CCC1=Nc2cc(C(=O)NCCCN3CCOCC3)ccc2Sc2ccc(Br)cc21", "inhibition": "3.58% (inactive)"},
      {"smiles": "CC(C)c1ccc(Nc2nnc(SCC(=O)c3nnc(-c4ccccc4)o3)s2)cc1", "inhibition": "-16.3% (inactive)"},
      {"smiles": "C=CC[C@@H](CC(=O)N[C@H](CO)Cc1ccccc1)C(=O)N[C@@H](COC(=O)[C@@H](CC=C)Cc1ccc(F)cc1)Cc1c[nH]c2ccccc12", "inhibition": "-2.42% (inactive)"},
      {"smiles": "COc1ccc([C@H]2[C@H](C(C)=O)N3N=Cc4ccccc4C3C23C(=O)OC(C)(C)OC3=O)cc1", "note": "(some centres undefined)", "inhibition": "0.0257% (inactive)"},
      {"smiles": "CCOC(=O)C1(O)CC(C)=NN1C(=O)c1cccc(Br)c1", "note": "(centres undefined)", "inhibition": "1.92% (inactive)"},
      {"smiles": "Cc1ccc(NC(=O)c2sc3nc(N)c(C#N)cc3c2N)cc1", "inhibition": "14.6% (active)"},
      {"smiles": "O=C(CP(=O)(c1ccccc1)c1ccccc1)N1CCOCC1", "inhibition": "14.6% (active)"},
      {"smiles": "Cc1cc(NC(=O)CN2C(=O)NC(CC(C)C)C2=O)no1", "note": "(centres undefined)", "inhibition": "-2.81% (inactive)"},
      {"smiles": "CC(CO)(CO)NC(=O)c1ccc(=O)[nH]n1", "inhibition": "3.9% (inactive)"},
      {"smiles": "CC(C)Oc1ccc(Oc2ccc(C(F)(F)F)cn2)cc1", "inhibition": "0.437% (inactive)"},
      {"smiles": "COc1ccc(NC(=O)CCCN2C(=O)C(c3ccccc3)Oc3cccnc32)cc1", "note": "(centres undefined)", "inhibition": "12.5% (active)"},
      {"smiles": "CCN(C(=O)CSc1cccc[n+]1[O-])c1ccccc1", "inhibition": "-3% (inactive)"},
      {"smiles": "O=C(Nc1ccncc1)c1ccc(Cl)c([N+](=O)[O-])c1", "inhibition": "-1.98% (inactive)"},
      {"smiles": "O=C(CN1C(=O)NC2(CCCC2)C1=O)Nc1cc(C(F)(F)F)ccc1N1CCOCC1", "inhibition": "-2.08% (inactive)"},
      {"smiles": "CSc1nnc(-c2ccc(C(F)(F)F)cn2)o1", "inhibition": "12.3% (active)"},
      {"smiles": "O=C(c1cn2ccccc2n1)N1CCc2c([nH]c3ccccc23)C1c1ccccn1", "note": "(centres undefined)", "inhibition": "2.75% (inactive)"}
    ]}
  ]
}
